Measured values: PubChem BioAssay (NCI)
About 83,000 compounds went through this panel and 20% of them were active in at least one assay; those are over-represented in the sample as a whole.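 Values shown are percent growth following 48 h exposure of cells in 96-well plates to a single concentration of compound; below 10 was considered active.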 Unmarked numbers belong to inactive results. The source made the active and inactive calls.

Test system: HL-60(TB) leukemia
Assay: NCI-60 one-dose screen, 48 h (100 = growth as untreated, 0 = no growth, -100 = all killed)
Conditions: 10 µM unless noted

SMILES | growth
CCOC(=O)c1cnc2c(N=Nc3ccc(OC)cc3)c(N)nn2c1N | 96.2%
CC1Cc2ccc(OCCN(C)C)cc2C1=O (stereo not given) | 111%
O=C(O)c1cn(C2CC2)c2cc(N3CCN(C(=O)CSc4nnc(-c5ccc(Cl)cc5)n4-c4ccccc4)CC3)c(F)cc2c1=O | 91.1%
O=C(c1ccc(O)cc1)c1ccc(O)cc1 | 117%
CC[C@]1(O)C[C@@H]2CN(CCc3c([nH]c4ccccc34)[C@@](C(=O)OC)(c3cc4c(cc3OC)N(C)[C@H]3[C@@](O)(C(=O)OC)[C@H](OC(=O)CCCBr)[C@]5(CC)C=CCN6CC[C@]43[C@@H]65)C2)C1 | -21.2% (active)
CCN(CC)CCn1c2ccc(OC)cc2c2sc3cc(OC)ccc3c(=O)c21 | 7.58% (active)
CCOc1cc(/C=C/C(=O)CC(=O)/C=C/c2ccc(OC(=O)CNCCN(CC)CC)c(OCC)c2)ccc1OC(=O)CNCCN(CC)CC | -30.5% (active)
COc1cc(C(=O)NC(=S)Nc2ccc3ccccc3c2)cc(OC)c1OC | 97.1%
O=c1oc2ccccc2cc1-c1nn(-c2ccccc2)cc1-c1nn[nH]n1 | 96.8%
O=C1/C=C/[C@@H](O)[C@@H]2C[C@@H](O)C[C@H]2/C=C/CCC[C@H](CCOCc2ccccc2)O1 | 0.107% (active)
C(=C\c1ccncc1)/c1ccncc1 | 105%
CC12O[C@H](C[C@@H](OC(=O)c3ccccc3)[C@H]1O)n1c3ccccc3c3c4c(c5c6ccccc6n2c5c31)C(=O)NC4=O | 96.9%
CCOC(=O)C1=C(c2ccccc2)N=C2SC=C(c3ccc(Cl)cc3)N2C1c1ccc(Br)cc1 (stereo not given) | 55.2%
CC(=O)O[C@H]1[C@@H]2OC(=O)C(CSc3ccccc3)[C@@H]2C[C@H]2O[C@]2(C)CC/C=C(\C)CCC[C@@H]1C (stereo not given in full) | 25.8%
COc1ccc(C(=O)c2cc(OC)c(OC)c(OC)c2)cc1/C=C/C(=O)c1ccc(O)cc1 | 14.2%
O=[N+]([O-])c1cc2c(ccc3occc32)o1 | 5.05% (active)
Cc1cc(Nc2nc(-c3cccnc3)nc3ccccc23)n[nH]1 | 53.4%
O=C(Nc1cccc(-c2ccc(Cl)c(C(F)(F)F)c2)c1)C1CCN(Cc2cccc3cccnc23)CC1 | -53.9% (active)
O=c1ccc2nc(-c3ccccc3)nn(-c3ccccn3)c-2c1 | -28.1% (active)
O=C1CC(SC(=S)C2CCCC2=O)C(=O)N1 (stereo not given) | 97%

SMILES | growth
COc1cc2cc3cc4cc(OC)c(OC)cc4c(C)[n+]3cc2cc1OC (tested in a mixture with another compound) | 33%
C=CC(=O)Nc1cccc(Nc2nc(SC)nc(-c3cccc([N+](=O)[O-])c3)c2C#N)c1 | 63.4%
CCN1C(=O)N(CC)C2C1NN=c1s/c(=C\c3ccco3)c(=O)n12 (stereo not given) | -20.3% (active)
N#C/C(=C\c1c(-c2ccccc2)[nH]c2ccccc12)C(N)=O | 39.6%
CS(=O)(=O)c1nsc(N)n1 | 105%
O=c1[nH]c(CN2CCN(c3ccccc3F)CC2)nc2sc3c(c12)CCC3 | 116%
O=C1CCC(=O)CC1 | 97.7%
O=C(NC1CCNCC1)c1[nH]ncc1NC(=O)c1c(Cl)cccc1Cl | -31.8% (active)
CC/C=C(\C)C(CCC)(CN=O)C(=O)OCC (stereo not given) | 110%
O=C(/C=C/c1ccc(Cl)cc1)c1ccc(Nc2nc(NCCO)nc(N3CCOCC3)n2)cc1 | 99%
COc1ccc(C(=O)C(CN(C)C)CN(C)C)cc1 | 3.54% (active)
CN1C(=O)C(C2=NNC(c3ccccc3C(=O)O)C2)C(=O)N(C)C1=O (stereo not given) | 95.5%
O=[N+]([O-])c1ccc(N/N=C\c2ccccc2[N+](=O)[O-])nc1 | 109%
CC(=O)N1N=C(c2ccc(Nc3nc(Nc4ccc(F)cc4)nc(Nc4ccc(F)cc4)n3)cc2)CC1c1cccc([N+](=O)[O-])c1 (stereo not given) | 0% (active)
O=C(O)c1cn(C2CC2)c2cc(N3CCN(Cc4nc5c(cnn5-c5ccc([N+](=O)[O-])cc5)c(=O)[nH]4)CC3)c(F)cc2c1=O | 92.8%
CCN(CC)CCCCCCCCNc1c2ccc(Cl)cc2nc2ccc(OC)cc12 | -53.2% (active)
C=CC(=O)Nc1cccc(Oc2nccc(Nc3nnc(C4CC4)s3)n2)c1 | 78%
O=C(Nc1ccccc1-c1nc2ccccc2c(=O)[nH]1)c1cc2ccccc2[nH]1 | 65.5%
Clc1c(Cl)[n+](Cc2ccc3ccccc3c2)cn1Cc1ccc2ccccc2c1 | -54.7% (active)
COc1ccc(-c2cn3ccnc3c(-c3ccc4ncn(C5CCCCC5)c4c3)n2)cc1 | 1.36% (active)
